Measured values: PubChem BioAssay (NCI)
The panel holds about 83,000 compounds, 20% with a hit somewhere; the sample as a whole holds those more often.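 For each line, cells grew in 96-well plates with the test compound present at a single concentration for 48 hours.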 Unmarked numbers belong to inactive results. Calls of active or inactive are those of the source. How the source made its calls: active means growth percent below 10; inactive means the rest.

system: HCC-2998 colon; experiment: NCI-60 one-dose screen, 48 h (100 = growth as untreated, 0 = no growth, -100 = all killed); conditions: 10 µM

SMILES | growth
NS(=O)(=O)Oc1ccc(NC(=O)C2CCCCCC2)cc1 | 101%
O=C(CSc1nnc(-c2cccnc2SCc2ccccc2)o1)Nc1nc(Cl)cc(Cl)n1 | 103%
O=C1/C=C/[C@@H](O)[C@@H]2C[C@@H](O)C[C@H]2/C=C/CCC[C@H](CCc2ccc(NC(=S)Nc3ccc4c(c3)C(=O)OC43c4ccc(O)cc4Oc4cc(O)ccc43)cc2)O1 | -7.57% (active)
O=C(CCl)Nc1ccc(Cc2ccc(NC(=O)CCl)cc2)cc1 | -14.9% (active)
Cc1cc(Cl)ccc1Nc1nc(C(F)(F)F)ccc1C(=O)N/N=C/c1c(Cl)cccc1Cl | 19.5%
COc1ccc2c(c1)C(=O)/C(=C/c1ccc([N+](=O)[O-])o1)O2 | -78.5% (active)
S=C(SSC(=S)N(c1ccccc1)c1ccccc1)N(c1ccccc1)c1ccccc1 | 101%
CC(C)=CCC/C(C)=C/CC/C(C)=C/CC/C=C(\C)CC/C=C(\C)CCC(=O)Nc1ccn(C2OC(CO)C(O)C2(F)F)c(=O)n1 (stereo not given) | 82.4%
c1ccc(/C(=N\Nc2ccc3ccccc3n2)c2ccccn2)cc1 | 45.5%
c1ccc(CSc2ncccc2-c2nnc(SCCN3CCOCC3)o2)cc1 | 116%
CN(C)c1ncnc2c1nnn2C1OC(CO)C(O)C1O (stereo not given) | 8.01% (active)
COc1ccccc1/C=N\N/C(N)=N\N=C\c1ccccc1OC | 5.64% (active)
COc1cc(/C=C/c2cc(/C=C/c3ccc(O)c(OC)c3)nc(N)n2)ccc1O | 0.932% (active)
O=C(/C=C/c1cccc(B(O)O)c1)c1cccc(B(O)O)c1 | -86.4% (active)
CN(C)CCC1(c2ccccc2)CCN(C)C1=O (stereo not given) | 108%
COc1ccc(/C=C/c2nnc(/C=C/c3ccc(OC)c(OC)c3)o2)cc1OC | 54.9%
CN(C)c1ccc(/C=N/NC(=O)c2ccccc2Nc2cccc(C(F)(F)F)c2)cc1 | 116%
CN(C)CCOc1ccc(-c2nc3sccn3c2-c2ccnc(S(C)(=O)=O)n2)cc1 | 111%
COc1ccc(CCN2CCC(Nc3nc4ccccc4n3Cc3ccc(F)cc3)CC2)cc1 | -84.6% (active)
O=C(CN(C1CCCCC1)C1CCCCC1)Nc1ccc(S(=O)(=O)c2ccc(NC(=O)CN(C3CCCCC3)C3CCCCC3)cc2)cc1 | -37.4% (active)

SMILES | growth
COc1ccc2nc(-c3ccc(Cl)cc3)cc(-c3nnc(SC/C(=N\O)c4ccccc4)n3-c3ccccc3)c2c1 | 115%
Cc1cc(CSc2ccccc2C(=O)N2CC=C(c3ccccc3)CC2)on1 | 93.3%
CCOC(=O)c1cc(C(=O)c2cc(OC)c(OC)c(OC)c2)n2nc(C)ccc12 | 25.9%
O=C(O)c1ccc(-n2cc(CNc3ccc(Cl)cc3)c(-c3ccccc3)n2)cc1 | 113%
CNC(=O)c1cc(Oc2ccc3c(c2)sc2nc(-c4ccc(N)cc4)cn23)ccn1 | 20.9%
Nc1ccc(CC[C@H]2CCC/C=C/[C@@H]3C[C@H](O)C[C@H]3[C@H](O)/C=C/C(=O)O2)cc1 | -15.3% (active)
CNC(=O)c1cn(C2CC2)c2cc(N3CCN(C(=O)c4cc(OC)c(OC)c(OC)c4)CC3)c(F)cc2c1=O | 113%
CN1CCN(C2=Nc3ccccc3Oc3ccc(Cl)cc32)CC1 | 116%
COc1ccc(Cc2cnc(N)nc2N)cc1OC | 105%
COc1ccc(C(c2ccc(OCCN(C)C)cc2)c2cc3ccccc3c3ccccc23)cc1 (stereo not given) | -19.7% (active)
O=C(N/N=C/c1ccc(Cl)cc1)c1ccccc1Nc1cccc(C(F)(F)F)c1 | 103%
CC(=O)O[C@@]12CO[C@@H]1C[C@H](O)[C@@]1(C)C(=O)[C@H](O)C3=C(C)[C@@H](OC(=O)[C@H](O)[C@@H](NC(=O)OC(C)(C)C)c4ccccc4)C[C@@](O)([C@@H](OC(=O)c4ccccc4)C12)C3(C)C (stereo not given in full) | -18.8% (active)
CS(=O)(=O)c1nccc(-c2c(-c3cccc(OCCc4ccccc4)c3)nc3sccn23)n1 | 109%
C(=N\Nc1ncnc2sc3c(c12)CCNC3)/c1cccc2ccccc12 | 92.6%
CNS(=O)(=O)Oc1ccc(-c2sc3cc(OS(=O)(=O)NC)ccc3c2C(=O)c2ccc(OCCN3CCCCC3)cc2)cc1 | 93.8%
CCCCC/C=C/C/C=C/CCCCCCCC1=NC(C)(C)CN1C(C)C | -9.05% (active)
C#C[C@]1(O)CCC2C3CCc4cc(OC5CCCC5)ccc4C3CC[C@@]21C (stereo not given in full) | 74.1%
O=C(N/N=C/c1c(Cl)cccc1Cl)c1ccccc1Nc1cccc(C(F)(F)F)c1 | 117%
COc1cccc(-c2nc3sccn3c2-c2cccc(S(C)(=O)=O)c2)c1 | 94%
CC(=O)Nc1ccc(S(=O)(=O)c2ccnc3cc(Cl)ccc23)cc1 | 100%
